Rows were chosen to be rich in hits. Some 10% of all compounds tested hit in one or more screens of this group.
HP1b binding inh: inhibitors of HP1-beta chromodomain binding to methylated histone tails; Potency, µM (titrated, usually from 114 µM), for the others: top-dose activity change, negative = inhibition, usual class: inhibitors; AlphaScreen HP1-beta / biotin-H3K9me3 peptide binding; P83916; 390,000 tested, 0.56% active; further: potency means the concentration at half of the fitted maximal effect; nearly all actives have a fitted effect of over 70% in size
Target sequence (P83916 whole entry, looked up): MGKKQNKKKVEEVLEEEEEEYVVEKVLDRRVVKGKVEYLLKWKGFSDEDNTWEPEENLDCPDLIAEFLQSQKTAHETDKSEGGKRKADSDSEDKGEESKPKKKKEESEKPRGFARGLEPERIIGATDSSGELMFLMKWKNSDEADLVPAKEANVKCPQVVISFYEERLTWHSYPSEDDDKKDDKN
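AlphaScreen: HP1-beta (50 nM) preformed 30 min with biotin-H3(1-18)K9me3 peptide (50 nM) in PBS pH 7.4, 0.01% Tween-20. Compound added for 30 min at RT, then streptavidin donor/nickel chelate acceptor beads (10 ug/mL) for 30 min.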
Six1-Eya2 inh: inhibitors of human Six1/Eya2 interaction; Q15475+O00167; AlphaScreen GST-Six1/His-Eya2 binding, biochemical; hits give low values; activity change, % (no concentration beside the values); 360,000 tested, 0.56% active; in the data active means activity change below about -65%; inconclusive means mostly about -30% to -63%; further: on the % scale 0 is the no-effect control and ±100 the full control effect
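AlphaScreen with GST-Six1 and His-Eya2 (5X mix: 250 nM and 500 nM), glutathione donor and nickel acceptor beads; buffer 50 mM Tris pH 8.0, 300 mM NaCl, 1 mM TCEP; 1 h at 37 C in the dark.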
JMJD2A Tudor inh: blocks the human JMJD2A Tudor domain | O75164 | AlphaScreen JMJD2A-Tudor / H3K4me3 peptide binding | Potency, µM (series often up to 114 µM), for the others: top-dose activity change, negative = inhibition, usual class: inhibitors | 390,000 tested, 4.4% active; further: potency means the concentration at half of the fitted maximal effect; on the % scale 0 is the no-effect control and ±100 the full control effect; nearly all actives have a fitted effect of over 50% in size
BAZ2B inh: blocks human BAZ2B; AlphaScreen BAZ2B-H3K14Ac peptide displacement; Potency, µM (highest dose often 114 µM), for the others: at the top dose activity change, negative = inhibition, hits mostly inhibitors; 360,000 tested, 4.4% active; AID 504333; further: potency means the concentration at half of the fitted maximal effect; on the % scale 0 is the no-effect control and ±100 the full control effect; nearly all actives have a fitted effect of over 60% in size
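AlphaScreen displacement: compounds (up to 110uM) incubated 30 min at room temperature with a preformed 50 nM BAZ2B/50 nM biotinylated H3K14Ac peptide complex in PBS pH 7.4 with Tween-20. Donor and acceptor beads at 10 ug/mL final added, 20 min light-protected before reading.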
G9a inh: G9a (human) methyltransferase inhibition. Q96KQ7. G9a H3K9 monomethylation, AlphaScreen, 2 h. Potency, µM (doses to about 102 µM), without a hit: at the highest dose activity, negative = inhibition, actives largely listed as inhibitors. 350,000 tested, 8.8% active; further: potency means the concentration at half of the fitted maximal effect; on the % scale 0 is the no-effect control and ±100 the full control effect; nearly all actives have a fitted effect of over 75% in size
Target sequence (Q96KQ7 913-1193 limits assumed): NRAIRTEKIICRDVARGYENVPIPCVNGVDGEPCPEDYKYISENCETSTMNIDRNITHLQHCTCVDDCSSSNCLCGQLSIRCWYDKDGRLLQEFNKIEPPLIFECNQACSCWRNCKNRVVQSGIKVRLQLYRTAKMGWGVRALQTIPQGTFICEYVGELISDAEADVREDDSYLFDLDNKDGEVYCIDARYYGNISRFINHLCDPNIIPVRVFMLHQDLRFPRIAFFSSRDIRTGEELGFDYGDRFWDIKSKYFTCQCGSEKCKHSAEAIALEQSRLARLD
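Step 1: enzyme (final 20 nM) with compound, 15 min RT. Step 2: substrate peptide 500 nM and SAM 20 uM, 2 h RT. Step 3: anti-H3K9me1 antibody and AlphaScreen beads, 10 min, then plate read.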
CtBP-E1A blk: inhibitors of CtBP/E1A interaction; AID 651724; 340,000 tested, 0.49% active; AlphaScreen GST-E1A/His-CtBP binding, 1536-well; hits give low values; activity change, % (concentration not given with the values); in the data active means activity change below about -65%; inconclusive means mostly about -30% to -63%; further: on the % scale 0 is the no-effect control and ±100 the full control effect
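Protein mix (5X: 125 nM each GST-E1A, His-CtBP) was incubated with pinned compound 2 h at 37 deg C in dark, in 50 mM Tris pH 8.0 buffer with 300 mM NaCl. Glutathione donor and nickel acceptor beads followed; AlphaScreen signal read after 1 h.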
* = called active by the depositor; ? = inconclusive; · = no result shown; [ ] = dose if it differs, or a comment. Unless noted, the call rests on the fitted dose curve; in most records, active means well fitted inhibition curve with a large enough effect; inconclusive means small, poorly fitted or top-dose-only effect; inactive means no such curve, though single readings can be large or run the other way.

SMILES | HP1b binding inh | Six1-Eya2 inh | JMJD2A Tudor inh | BAZ2B inh | G9a inh | CtBP-E1A blk
COC(=O)c1ccccc1-c1ccc(/C=C2\C(=O)N(c3ccccc3)N=C2c2ccccc2)o1 | 1.4µM* | -23 | ? | 3.2µM* | 7.1µM* | 7
COc1cc(NS(=O)(=O)c2ccc(Nc3nc(-c4ccccc4)cs3)cc2)nc(OC)n1 | -22% | ? | ? | 50µM* | ? | 2
COc1ccc(-c2csc(N3CCN(C(=O)c4ccccc4)CC3)n2)cc1 | -18% | -16 | ? | ? | 28µM* | -24
CCCCn1c(-c2csc(CCC)c2)n[nH]c1=S | 20% | 5 | ? | -4% | 8.9µM* | -1
CCOC(=O)C(=O)N(C)c1c(CC)nc2c(OCc3cccc(Cl)c3)cccn12 | · | 0 | · | · | · | -1
CCOCCCNC(=O)Cn1nc(C)n2c(cc3cc(C)ccc32)c1=O | 11% | · | -17% | 4% | 4%[59 µM] | ·
COc1cccc(C(=O)Nc2ccccc2OCc2cc(=O)n3ccccc3n2)c1 | 26%[57 µM] | · | -5% | 8% | -14%[59 µM] | ·
CN(CCCNC(=O)CSc1cc(=O)n(C)c2cc(Cl)ccc12)Cc1ccccc1 | 22% | -12 | -8% | 11% | -3% | -5
Cc1ccc(NC(=S)Nc2cccc3cnccc23)cc1C | ? | -4 | -34% | -36% | -4%[12.7 µM] | -11
CCN(C(C)=O)c1cnc(C=NNC(N)=S)c2ccccc12 | 2% | -90* | 56µM* | · | · | ?
CCc1ccc(CNc2ccc3c(c2)ncn3C)cc1 | ? | -17 | ? | 45µM* | 3.2µM* | -19
O=C(O)C1CSC(c2coc3ccccc3c2=O)N1 (centres undefined) | ? | -3 | 25µM* | 50µM* | ? | -23
Cc1ccc(-c2nc3c(c(=O)[nH]c(=O)n3Cc3ccccc3)n2Cc2ccccc2)o1 | -7% | -3 | -23% | 13% | 10µM* | -2
S=C(N/N=C1\CCc2ccccc21)NC1CCCCC1 | -3% | 0 | ? | -24% | ? | ·
O=C(CS(=O)(=O)c1cccc2nsnc12)NCc1ccccc1Cl | 30%[57 µM] | · | -20% | 1% | 0%[59 µM] | ·
COc1ccc(Cl)cc1Nc1sc(C(=O)c2ccccc2)c(N)c1C(=O)Nc1ccccc1 | ? | · | ? | ? | 16µM* | ·
CCn1ccnc1CN(C)Cc1cn(-c2cc(C)ccc2C)nc1-c1ccccc1 | -19% | -15 | ? | ? | 50µM* | -14
O=C(NC(=S)Nc1cccc2ncccc12)c1cccs1 | 26% | -2 | -4% | -32% | 50µM* | 4
Cc1cn(C2OC(COC(=O)c3ccccc3)C(O)C2Cl)c(=O)[nH]c1=O (centres undefined) | 53% | 0 | -5% | -13% | 50µM* | ·
N/C(=N\OS(=O)(=O)c1ccc(Br)cc1)c1ccncc1 | -38% | 4 | -27% | 2% | 40µM* | 9
Nn1c(SCc2nc3ccccn3c2Br)nnc1-c1cccnc1 | 20% | -7 | -31% | 11% | -2%[59 µM] | 4
O=C(N[C@H](CO)Cc1ccccc1)[C@H]1O[C@@H](n2ccc(=O)[nH]c2=O)[C@H](O)[C@@H]1O | · | 9 | · | · | · | -20
Cc1ccc(-n2cnc3cc(C(=O)NC4CCCCCC4)ccc32)cc1Cl | 24% | · | ? | -11% | -26%[59 µM] | ·
C=CCOC(=O)C1=C[C@@H](C2CCCCC2)C[C@@H](OCc2ccc(CO)cc2)O1 | 3% | -2 | -24% | -12% | ? | -1
Cc1nn(S(=O)(=O)c2ccc(F)cc2)c(C)c1S(=O)(=O)N1CCOCC1 | 5% | -3 | -12% | ? | 35µM* | 2
SMILES | HP1b binding inh | Six1-Eya2 inh | JMJD2A Tudor inh | BAZ2B inh | G9a inh | CtBP-E1A blk
c1ccc(-c2cnc(-c3ccccn3)nn2)cc1 | 27% | -91* | 14µM* | · | · | -86*
CCOC(=O)Cc1csc(SCC(=O)NC2CCCC2)n1 | 23% | 5 | -3% | 11% | 1% | 3
COc1cc(CNc2nc3c(C)cc(C)cc3s2)ccc1O | -18% | -3 | ? | 50µM* | 45µM* | -2
Oc1ccc(Nc2ncnc3c2oc2ccccc23)cc1 | 41% | -9 | -29% | -17% | ? | ·
COc1ccc(N2C(=O)C(Cl)=C(Nc3ccccc3O)C2=O)cc1 | 28µM* | 10 | 45µM* | ? | 3.5µM* | -3
Fc1cccc(CSc2nc3ncccc3[nH]2)c1 | 24% | 4 | -13% | -36% | -11%[59 µM] | -2
O=C(O)CC(c1cccc(Cl)c1)n1cccc1 (centres undefined) | 1% | 1 | 89µM* | -5% | -17% | 4
O=C(COc1c(Br)cc(Br)c2cccnc12)N1CCCCC1 | 37% | -12 | -11% | ? | 8% | -7
Cc1cc(C)n2[nH]c(=O)c(N=Nc3cccc(C(F)(F)F)c3)c2n1 | -1% | 8 | ? | 8% | 3%[12.7 µM] | -2
COc1c(O)cccc1[C@H](O)C1CCN(CCc2ccc(F)cc2)CC1 | 19% | · | -16% | · | · | ·
O=C(CNC(=O)C1CCCCC1)OC(C(=O)Nc1cc(C(F)(F)F)ccc1Cl)c1ccccc1 (centres undefined) | · | · | -19% | · | · | ·
Cc1ccc(OCCC(=O)Nc2ccc(S(=O)(=O)Nc3cc(C)nc(C)n3)cc2)cc1 | 28% | -1 | -10% | -7% | -45% | 0
O=C(NN=C1c2ccccc2-c2ccccc21)c1ccccc1 | 35% | -9 | -30% | 28µM* | 10µM* | ?
CC1CN(C(=O)COC(=O)c2ccc(C#N)cc2)CC(C)O1 (centres undefined) | 39% | 2 | -2% | -25% | 50µM* | -2
C=CCNC(=S)N1CCN(c2ncc3c(=O)c(C(=O)O)cn(CC)c3n2)CC1 | 22% | -7 | 50µM* | -38% | · | -11
COCCNc1nc(Nc2ccc(Cl)cc2F)c2sccc2n1 | · | 6 | · | · | · | -10
Cc1cccnc1Nc1nc(-c2ccccn2)cs1 | 20% | -78* | 45µM* | 14µM* | 19%[12.7 µM] | -95*
CN1CCN(C(=O)c2cc3c(c(-c4cccc(-c5cc6ccccc6o5)c4)n2)[C@@H](CCO)N(S(=O)C(C)(C)C)C3)CC1 (some centres undefined) | · | -11 | · | · | · | -2
COC(=O)c1scc(S(=O)(=O)C(C)C)c1N/N=C(\C#N)C(=O)c1ccc(Cl)cc1 | -6% | -5 | ? | -33% | 50µM* | ·

Source: PubChem (National Center for Advancing Translational Sciences (NCATS))
